{"source": "the supplement of paper PMC8728848", "binders": {"B1": {"name": "Clec18C (Homo sapiens) (protein)", "chain": "MLHPETSPGRGHLLAVLLALLGTAWAEVWPPQLQEQAPMAGALNRKESFLLLSLHNRLRSWVQPPAADMRRLDWSDSLAQLAQARAALCGTPTPSLASGLWRTLQVGWNMQLLPAGLVSFVEVVSLWFAEGQRYSHAAGECARNATCTHYTQLVWATSSQLGCGRHLCSAGQAAIEAFVCAYSPRGNWEVNGKTIVPYKKGAWCSLCTASVSGCFKAWDHAGGLCEVPRNPCRMSCQNHGRLNISTCHCHCPPGYTGRYCQVRCSLQCVHGRLREEECSCVCDIGYGGAQCATKVHFPFHTCDLRIDGDCFMVSSEADTYYRARMKCQRKGGVLAQIKSQKVQDILAFYLGRLETTNEVIDSDFETRNFWIGLTYKTAKDSFRWATGEHQAFTSFAFGQPDNHGFGNCVELQASAAFNWNNQRCKTRNRYICQFAQEHISRWGPGS"}}, "experiment_in_all_cases": "glycan array binding signal (z-score within array); higher = stronger binding", "conditions_in_all_cases": "glycan notation: IUPAC condensed, linker removed", "key": {"[1]": {"target": "Fuc(a1-2)Gal(b1-3)GlcNAc(b1-2)Man(a1-3)[Fuc(a1-2)Gal(b1-3)GlcNAc(b1-2)Man(a1-6)]Man(b1-4)GlcNAc(b1-4)GlcNAc", "how_it_was_run": "(§1)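 Columns mapping to the same glycan were averaged after glycan names were converted to IUPAC-condensed notation. The data come from 3228 arrays in the Consortium for Functional Glycomics database, limited to those with an available protein sequence. Binding is reported as a within-array Z-score averaged across arrays of one protein sequence and across linkers.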"}, "[2]": {"target": "Fuc(a1-2)Gal(b1-3)[Fuc(a1-4)]GlcNAc(b1-2)Man(a1-3)[Fuc(a1-2)Gal(b1-3)[Fuc(a1-4)]GlcNAc(b1-2)Man(a1-3)]Man(b1-4)GlcNAc(b1-4)GlcNAc", "how_it_was_run": "as §1"}, "[3]": {"target": "Fuc(a1-2)Gal(b1-4)GlcNAc(b1-3)Gal(b1-4)GlcNAc(b1-2)Man(a1-3)[Fuc(a1-2)Gal(b1-4)GlcNAc(b1-3)Gal(b1-4)GlcNAc(b1-2)Man(a1-6)]Man(b1-4)GlcNAc(b1-4)GlcNAc", "how_it_was_run": "as §1"}, "[4]": {"target": "Fuc(a1-2)Gal(b1-4)GlcNAc(b1-3)GalNAc", "how_it_was_run": "as §1"}, "[5]": {"target": "Fuc(a1-2)Gal6S(b1-3)GlcNAc6S", "how_it_was_run": "as §1"}, "Fuc(a1-2)[Gal(a1-3)]Gal": {"target": "Fuc(a1-2)[Gal(a1-3)]Gal", "how_it_was_run": "as §1"}, "[6]": {"target": "Fuc(a1-2)[Gal(a1-3)]Gal(b1-3)GlcNAc(b1-2)Man(a1-3)[Fuc(a1-2)[Gal(a1-3)]Gal(b1-3)GlcNAc(b1-2)Man(a1-6)]Man(b1-4)GlcNAc(b1-4)GlcNAc", "how_it_was_run": "as §1"}, "[7]": {"target": "Fuc(a1-3)[Gal(b1-4)]GlcNAc(b1-3)Gal(b1-4)[Fuc(a1-3)]GlcNAc", "how_it_was_run": "as §1"}, "[8]": {"target": "Fuc(a1-3)[GalNAc(b1-4)]GlcNAc6S", "how_it_was_run": "as §1"}, "Gal(a1-4)Gal(b1-4)GlcNAc": {"target": "Gal(a1-4)Gal(b1-4)GlcNAc", "how_it_was_run": "as §1"}, "[9]": {"target": "Gal(b1-3)GlcNAc(b1-2)[Gal(b1-3)GlcNAc(b1-6)]Man(a1-6)[Gal(b1-3)GlcNAc(b1-2)Man(a1-3)]Man(b1-4)GlcNAc(b1-4)GlcNAc", "how_it_was_run": "as §1"}, "[10]": {"target": "Gal(b1-3)GlcNAc(b1-3)Gal(b1-3)GlcNAc", "how_it_was_run": "as §1"}, "[11]": {"target": "Gal(b1-3)GlcNAc(b1-3)Gal(b1-4)Glc", "how_it_was_run": "as §1"}, "[12]": {"target": "Gal(b1-3)[GlcNAc(b1-6)]GalNAc", "how_it_was_run": "as §1"}, "[13]": {"target": "Gal(b1-4)GlcNAc(b1-2)Man(a1-3)[Gal(b1-4)GlcNAc(b1-2)Man(a1-6)]Man(b1-4)GlcNAc(b1-4)GlcNAc", "how_it_was_run": "as §1"}, "[14]": {"target": "Gal(b1-4)GlcNAc(b1-2)Man(a1-3)[Gal(b1-4)GlcNAc(b1-2)Man(a1-6)][GlcNAc(b1-4)]Man(b1-4)GlcNAc(b1-4)[Fuc(a1-6)]GlcNAc", "how_it_was_run": "as §1"}, "[15]": {"target": "Gal(b1-4)GlcNAc(b1-3)Gal(b1-3)GalNAc", "how_it_was_run": "as §1"}, "[16]": {"target": "Gal(b1-4)GlcNAc(b1-3)Gal(b1-4)GlcNAc(b1-3)Gal(b1-4)GlcNAc(b1-3)Gal(b1-4)GlcNAc(b1-2)Man(a1-3)[Gal(b1-4)GlcNAc(b1-3)Gal(b1-4)GlcNAc(b1-3)Gal(b1-4)GlcNAc(b1-3)Gal(b1-4)GlcNAc(b1-2)Man(a1-6)]Man(b1-4)GlcNAc(b1-4)GlcNAc", "how_it_was_run": "as §1"}, "[17]": {"target": "Gal(b1-4)GlcNAc(b1-3)Gal(b1-4)GlcNAc(b1-3)Gal(b1-4)GlcNAc(b1-3)Gal(b1-4)GlcNAc(b1-2)Man(a1-3)[Gal(b1-4)GlcNAc(b1-3)Gal(b1-4)GlcNAc(b1-3)Gal(b1-4)GlcNAc(b1-3)Gal(b1-4)GlcNAc(b1-2)Man(a1-6)]Man(b1-4)GlcNAc(b1-4)[Fuc(a1-6)]GlcNAc", "how_it_was_run": "as §1"}, "[18]": {"target": "Gal(b1-4)GlcNAc(b1-3)Gal(b1-4)GlcNAc(b1-3)Gal(b1-4)GlcNAc(b1-3)Gal(b1-4)GlcNAc(b1-3)Gal(b1-4)GlcNAc(b1-2)Man(a1-3)[Gal(b1-4)GlcNAc(b1-3)Gal(b1-4)GlcNAc(b1-3)Gal(b1-4)GlcNAc(b1-3)Gal(b1-4)GlcNAc(b1-3)Gal(b1-4)GlcNAc(b1-2)Man(a1-6)]Man(b1-4)GlcNAc(b1-4)[Fuc(a1-6)]GlcNAc", "how_it_was_run": "as §1"}, "[19]": {"target": "Gal(b1-4)GlcNAc(b1-3)[Fuc(a1-3)GlcNAc(b1-6)]Gal(b1-4)Glc", "how_it_was_run": "as §1"}, "[20]": {"target": "Gal(b1-4)GlcNAc(b1-3)[Gal(b1-4)GlcNAc(b1-6)]Gal(b1-4)GlcNAc", "how_it_was_run": "as §1"}, "Gal(b1-4)GlcNAc6P": {"target": "Gal(b1-4)GlcNAc6P", "how_it_was_run": "as §1"}, "Gal3S(b1-4)Glc6S": {"target": "Gal3S(b1-4)Glc6S", "how_it_was_run": "as §1"}, "[21]": {"target": "Gal3S(b1-4)[Fuc(a1-3)]GlcNAc6S", "how_it_was_run": "as §1"}, "GalNAc(b1-3)GlcNAc": {"target": "GalNAc(b1-3)GlcNAc", "how_it_was_run": "as §1"}, "[22]": {"target": "GalNAc3S(b1-4)[Fuc(a1-3)]GlcNAc", "how_it_was_run": "as §1"}, "[23]": {"target": "GlcA3S(b1-3)Gal(b1-4)GlcNAc(b1-3)Gal(b1-4)Glc", "how_it_was_run": "as §1"}, "[24]": {"target": "GlcNAc(b1-3)Gal(b1-4)GlcNAc(b1-2)[GlcNAc(b1-3)Gal(b1-4)GlcNAc(b1-6)]Man(a1-6)[GlcNAc(b1-3)Gal(b1-4)GlcNAc(b1-2)Man(a1-3)]Man(b1-4)GlcNAc(b1-4)GlcNAc", "how_it_was_run": "as §1"}, "[25]": {"target": "GlcNAc(b1-3)Gal(b1-4)GlcNAc(b1-6)[Gal(b1-3)]GalNAc", "how_it_was_run": "as §1"}, "Man(a1-3)[Man(a1-6)]Man": {"target": "Man(a1-3)[Man(a1-6)]Man", "how_it_was_run": "as §1"}, "[26]": {"target": "Neu5Ac(a2-3)Gal(b1-3)GlcNAc(b1-6)GalNAc", "how_it_was_run": "as §1"}, "[27]": {"target": "Neu5Ac(a2-3)Gal(b1-4)GlcNAc(b1-6)GalNAc", "how_it_was_run": "as §1"}, "[28]": {"target": "Neu5Ac(a2-6)Gal(b1-4)GlcNAc(b1-2)Man(a1-3)[Man(a1-6)]Man(b1-4)GlcNAc(b1-4)GlcNAc", "how_it_was_run": "as §1"}, "[29]": {"target": "Neu5Ac(a2-6)Gal(b1-4)GlcNAc(b1-2)Man(a1-3)[Neu5Ac(a2-6)Gal(b1-4)GlcNAc(b1-2)Man(a1-6)]Man(b1-4)GlcNAc(b1-4)GlcNAc", "how_it_was_run": "as §1"}, "[30]": {"target": "Neu5Ac(a2-6)Gal(b1-4)GlcNAc(b1-3)Gal(b1-3)GlcNAc", "how_it_was_run": "as §1"}, "[31]": {"target": "Neu5Ac(a2-6)Gal(b1-4)GlcNAc(b1-3)Gal(b1-4)GlcNAc", "how_it_was_run": "as §1"}, "Neu5Ac(a2-6)GalNAc": {"target": "Neu5Ac(a2-6)GalNAc", "how_it_was_run": "as §1"}, "Neu5Gc(a2-6)GalNAc": {"target": "Neu5Gc(a2-6)GalNAc", "how_it_was_run": "as §1"}}, "note": "This excerpt belongs to a sample that is enriched for the strongest signals."}
{"binder": "B1", "values": [{"measurement": "glycan array binding signal (z-score)", "setting": "[1]", "value": 3.46}, {"measurement": "glycan array binding signal (z-score)", "setting": "[2]", "value": 0.055}, {"measurement": "glycan array binding signal (z-score)", "setting": "[3]", "value": 0.124}, {"measurement": "glycan array binding signal (z-score)", "setting": "[4]", "value": 3.79}, {"measurement": "glycan array binding signal (z-score)", "setting": "[5]", "value": -0.032}, {"measurement": "glycan array binding signal (z-score)", "setting": "Fuc(a1-2)[Gal(a1-3)]Gal", "value": -0.382}, {"measurement": "glycan array binding signal (z-score)", "setting": "[6]", "value": -0.479}, {"measurement": "glycan array binding signal (z-score)", "setting": "[7]", "value": -0.261}, {"measurement": "glycan array binding signal (z-score)", "setting": "[8]", "value": 0.313}, {"measurement": "glycan array binding signal (z-score)", "setting": "Gal(a1-4)Gal(b1-4)GlcNAc", "value": 1.24}, {"measurement": "glycan array binding signal (z-score)", "setting": "[9]", "value": -0.547}, {"measurement": "glycan array binding signal (z-score)", "setting": "[10]", "value": -0.443}, {"measurement": "glycan array binding signal (z-score)", "setting": "[11]", "value": -0.457}, {"measurement": "glycan array binding signal (z-score)", "setting": "[12]", "value": 4.42}, {"measurement": "glycan array binding signal (z-score)", "setting": "[13]", "value": 5.03}, {"measurement": "glycan array binding signal (z-score)", "setting": "[14]", "value": 1.07}, {"measurement": "glycan array binding signal (z-score)", "setting": "[15]", "value": 5.75}, {"measurement": "glycan array binding signal (z-score)", "setting": "[16]", "value": 1.91}, {"measurement": "glycan array binding signal (z-score)", "setting": "[17]", "value": -0.276}, {"measurement": "glycan array binding signal (z-score)", "setting": "[18]", "value": 3.34}, {"measurement": "glycan array binding signal (z-score)", "setting": "[19]", "value": -0.356}, {"measurement": "glycan array binding signal (z-score)", "setting": "[20]", "value": 7.63}, {"measurement": "glycan array binding signal (z-score)", "setting": "Gal(b1-4)GlcNAc6P", "value": 5.02}, {"measurement": "glycan array binding signal (z-score)", "setting": "Gal3S(b1-4)Glc6S", "value": -0.387}, {"measurement": "glycan array binding signal (z-score)", "setting": "[21]", "value": -0.116}, {"measurement": "glycan array binding signal (z-score)", "setting": "GalNAc(b1-3)GlcNAc", "value": 3.98}, {"measurement": "glycan array binding signal (z-score)", "setting": "[22]", "value": -0.342}, {"measurement": "glycan array binding signal (z-score)", "setting": "[23]", "value": -0.395}, {"measurement": "glycan array binding signal (z-score)", "setting": "[24]", "value": -0.368}, {"measurement": "glycan array binding signal (z-score)", "setting": "[25]", "value": -0.398}, {"measurement": "glycan array binding signal (z-score)", "setting": "Man(a1-3)[Man(a1-6)]Man", "value": -0.507}, {"measurement": "glycan array binding signal (z-score)", "setting": "[26]", "value": -0.247}, {"measurement": "glycan array binding signal (z-score)", "setting": "[27]", "value": 3.92}, {"measurement": "glycan array binding signal (z-score)", "setting": "[28]", "value": -0.24}, {"measurement": "glycan array binding signal (z-score)", "setting": "[29]", "value": 0.183}, {"measurement": "glycan array binding signal (z-score)", "setting": "[30]", "value": 0.131}, {"measurement": "glycan array binding signal (z-score)", "setting": "[31]", "value": 3.16}, {"measurement": "glycan array binding signal (z-score)", "setting": "Neu5Ac(a2-6)GalNAc", "value": 5.42}, {"measurement": "glycan array binding signal (z-score)", "setting": "Neu5Gc(a2-6)GalNAc", "value": -0.265}]}
